These results are taken from PubChem BioAssay (Tox21).

Records with an inconclusive call do not appear. Where a call stands in place of a potency, no number is given. The source made the active and inactive calls. The call rests on the fitted dose curve.

Chain of D(2) dopamine receptor (Homo sapiens) (P14416 whole entry, looked up): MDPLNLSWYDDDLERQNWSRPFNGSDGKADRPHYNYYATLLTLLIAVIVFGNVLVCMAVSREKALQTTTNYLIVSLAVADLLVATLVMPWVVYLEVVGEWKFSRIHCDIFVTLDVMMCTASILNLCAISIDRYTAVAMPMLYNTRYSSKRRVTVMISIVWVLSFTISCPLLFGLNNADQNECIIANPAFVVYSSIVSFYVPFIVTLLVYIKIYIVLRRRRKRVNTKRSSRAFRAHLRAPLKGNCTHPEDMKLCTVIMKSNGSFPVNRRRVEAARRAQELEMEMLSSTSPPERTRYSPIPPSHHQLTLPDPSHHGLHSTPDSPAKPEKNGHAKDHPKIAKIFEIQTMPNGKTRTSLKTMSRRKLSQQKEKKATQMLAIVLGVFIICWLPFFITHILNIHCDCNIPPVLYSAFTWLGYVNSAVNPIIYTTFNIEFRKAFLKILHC

This test has as its target D(2) dopamine receptor (Homo sapiens) (UniProt P14416). In words: Dopamine D2 receptor (DRD2) small molecule agonists, cell-based qHTS assay (AID 1963594). Further: nearly all actives have a fitted effect of over 35% in size. Conditions: HEK293-DRD2 cAMP HTRF, agonist mode, 30 min; series mostly up to 92.4 µM. From the text: National Center for Advancing Translational Sciences [NCATS]
Division of Preclinical Innovation [DPI]
U.S. Environmental Protection Agency [EPA]
National Institutes of Environmental Health Sciences [NIEHS]
National Toxicology Program [NTP]
U.S. Food and Drug Administration [FDA]
DRD2 is the D2 subtype of the dopamine receptor, which is coupled to Gi subtype of G protein-coupled receptor. This G protein-coupled receptor inhibits adenylyl cyclase activity. The DRD2-HEK293 cell line stably expressing D2 dopamine receptor can be used for screening agonists and antagonists of interactions between D2 and its ligands. The Hek293-DRD2 cAMP assay is based on HTRF technology. It measures changes of cAMP accumulation in response to Gi coupled GPCR activation or inhibition.
Tox21 Assay Protocol Summary:
DRD2-Hek293 cells were dispensed at 600 cells/3uL/well in 1536-well white plates using a Multidrop Dispenser. After the assay plates were incubated at a 37 C/5% CO2 incubator for 24 h, 1 uL of Ro20-1724 at final concentration of 0.1 mM was transferred to the assay plate by a Flying Reagent Dispenser. Following Ro20-1724 addition, 23 nL of compound dissolved in DMSO, positive controls or DMSO only was added to the assay plates via Wako pintool station. The assay plates were incubated at room temperature for 10 min. Next, 1 uL of NKH477 at 200nM was added into the plates. After the assay plates were incubated at room temperature for an additional 30 min, 2.5 ul/well of cAMP-d2 and 2.5 ul/well of anti-cAMP-cryptate were added respectively into the assay plates using a Flying Reagent Dispenser. The plates were incubated at room temperature for 1 h. The fluorescence intensity in the plates was measured at 340 nm excitation and 665 & 620 nm emission by an Envision plate reader.
(Quantitative high-throughput screening tests each substance at several concentrations.)
For `COc1cc(CCC(C)=O)ccc1O`, the Potency entry is “inactive”.
For the molecule `COc1cccc(OC)c1`, the Potency result is “inactive”.
As for `Cc1cccc(N(C)C(=S)Oc2ccc3ccccc3c2)c1`, the entry is “inactive”; as for `CCCCCCOC(=O)CC`, “inactive”; as for `Cc1nc(-c2ccc3c(c2)CCN(CCC2CCC(NC(=O)/C=C/c4ccc(F)cc4)CC2)CC3)no1` (stereo not given), “inactive”.
In the case of `O=S(O)CO` it was “inactive”; in that of `CCSC(=O)N(CC)CC`, “inactive”; in that of `CC(=O)CC/C=C(\C)CC/C=C(\C)CC/C=C(\C)CCC=C(C)C`, “inactive”.
As for `CC(C)(Oc1ccc(CCNC(=O)c2ccc(Cl)cc2)cc1)C(=O)O`, the entry is “inactive”; as for `CSc1ccc(C(=O)c2[nH]c(=O)[nH]c2C)cc1`, “inactive”.
For the molecule `CCOC(=O)[C@H](CCc1ccccc1)N[C@@H](C)C(=O)N1C(=O)N(C)C[C@H]1C(=O)O`, the Potency entry was “inactive”.
In the case of `CC(=O)C(C)O` (stereo not given) it was “inactive”; in that of `Cc1c(C)c2c(c(C)c1O)CCC(C)(COc1ccc(CC3SC(=O)NC3=O)cc1)O2` (stereo not given), “inactive”.
In the case of `CCCCNc1ccccc1` it was “inactive”; in that of `O=Nc1ccc(Nc2ccccc2)cc1`, “inactive”; in that of `CCCOCCO`, “inactive”.
As for `O=C(c1ccc(Cl)cc1)c1ccc(Cl)cc1`, the entry is “inactive”; as for `CC1=CCC(C(C)(C)O)CC1` (stereo not given), “inactive”; as for `C[Si]1(C)O[Si](C)(C)O[Si](C)(C)O[Si](C)(C)O[Si](C)(C)O1`, “inactive”.
Turning to `CNC(=O)[C@H]1O[C@@H](n2cnc3c(NCc4cc(Cl)ccc4OCc4cc(C)no4)ncnc32)[C@H](O)[C@@H]1N`, the Potency entry is “inactive”.
In the case of `CCc1c(Br)c(Br)c(Br)c(Br)c1Br` it was “inactive”; in that of `CCC1CCCCC1`, “inactive”.
Regarding `CC1=C(O)C(=O)C(C)O1` (stereo not given), the Potency entry was “inactive”.
As for `CC(C)N=C(N)/N=C(\N)Nc1ccc(Cl)cc1`, the entry is “inactive”; as for `Cc1oc(C)c(C(=O)Nc2ccccc2)c1C`, “inactive”; as for `CCCCCC(=O)O[C@]1(C(C)=O)CC[C@H]2[C@@H]3CCC4=CC(=O)CC[C@]4(C)[C@H]3CC[C@@]21C`, “inactive”.
Turning to `CCCC[C@H]1CN(CC2CCOCC2)C(=O)OC12CCN(C1(C)CCN(C(=O)c3c(C)ncnc3C)CC1)CC2`, the Potency entry is “inactive”.
As for `Cc1ccc(S(=O)(=O)NC2CCCCC2)cc1`, the entry is “inactive”; as for `O=C(O)c1ccccc1OP(=O)(O)O`, “inactive”.
As for `Clc1ccccc1-c1nc(-c2ccncc2)no1`, the entry is “inactive”.
As for `CCN(CC)CCNC(=O)c1ccc(NC(C)=O)cc1`, the entry is “inactive”; as for `CCN(CC)c1ccc2c(C)cc(=O)oc2c1`, “inactive”; as for `CC(=O)N1C[C@H](O)C[C@H]1C(=O)O`, “inactive”.
`Clc1cccc(Cl)c1NC1=NCCN1`: the Potency entry is “inactive”.
As for `Cc1cccc2cccnc12`, the entry is “inactive”; as for `CC(C)COC(=O)c1ccccc1O`, “inactive”.
In the case of `Cc1occc1SSc1ccoc1C` it was “inactive”.
As for `NC(=O)Nc1ccccc1`, the entry is “inactive”.
Turning to `[K+]`, the Potency entry is “inactive”.
Turning to `CC(C)C(=O)Nc1cccc(C2CN3CCSC3=N2)c1` (stereo not given), the Potency entry was “inactive”.
